Experimental data taken from PubChem BioAssay.
Unmarked numbers belong to inactive results.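 How the source made its calls, unless noted: active means viability at or below 27.92% in each of two runs, the all-compound median minus 4 SD; inconclusive means no clear call, values can overlap the other calls; inactive means the rest.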 Inconclusive results are not listed.

assay: viability of PTEN-null HCT116 cells – cell-based, HCT116 clonal line, CellTiter-Glo, pilot screen (AID 824); conditions: HCT116 PTEN-deleted viability, 60 h, at 10 µM, hits give low values;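 further: 0% = 20 µM Hyamine control and 100% = vehicle cell control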

| Structure (SMILES) | viability |
| --- | --- |
| CC1(C(=O)NCc2cccnc2)CCC(=O)N1Cc1cccs1 (stereo not given) | 102% |
| C=CCOC(=O)C1=C(C)NC(C)=C(C(=O)OCC=C)C1c1ccc(O)cc1 | 71% |
| C=CCNC(=O)c1ccc(C)cc1Cl | 94.5% |
| c1cncc(-c2noc(-c3ccco3)n2)c1 | 94.2% |
| O=C(O)C1C2C=CC(C2)C1C(=O)NCCc1cccc(Cl)c1 (stereo not given) | 94.7% |
| O=C1c2oc3ccc(F)cc3c(=O)c2C(c2cccc(O)c2)N1CCCN1CCOCC1 (stereo not given) | 96.2% |
| COc1cc(Nc2cc(C)nc3nc(C)nn23)cc(OC)c1OC | 104% |
| CNC(=O)c1ccsc1NC(=O)c1ccc(Cl)s1 | 85.6% |
| C=CCSC1=C(C#N)C(c2ccc(OCC)cc2)CC(=O)N1 (stereo not given) | 88.2% |
| O=C(NC1CCCCCC1)C1CCN(S(=O)(=O)c2cccc3cccnc23)CC1 | 105% |
| CC(C)NC(=O)CCCc1ccccc1 | 91.1% |
| Cc1nc2ccc(NC(=O)c3ccc(S(=O)(=O)N4CCOCC4)cc3)cc2s1 | 93.8% |
| Cc1cc(Nc2cc(C)on2)n2ncnc2n1 | 99.8% |
| O=C1C2CCCN2C(c2ccc(Br)cc2)N1c1ccc(F)cc1 (stereo not given) | 90% |
| Cc1cc(NC(=O)CSc2nnc(C)c(=O)[nH]2)no1 | 101% |
| CCOC(=O)C(C)Sc1nnc(Cc2cc(=O)[nH]c(=O)[nH]2)n1-c1ccc(OCC)cc1 (stereo not given) | 101% |
| CCOc1ccc(N(CC(=O)O)S(=O)(=O)c2ccc(OC)c(OC)c2)cc1 | 95.3% |
| O=C(CSc1nnnn1-c1cccc2c1CCCC2)N1CCOCC1 | 94.5% |
| CS(=O)(=O)N1CCN(c2nc(-c3ccc(F)cc3)cs2)CC1 | 88.8% |
| CN1CCN(c2ccccc2NC(=O)C(Cc2ccccc2)n2cccc2)CC1 (stereo not given) | 59.3% |

| Structure (SMILES) | viability |
| --- | --- |
| O=C(Nc1cccnc1)c1ccccc1F | 103% |
| COc1ccccc1NC(=O)CSc1nnc(-c2ccccn2)n1Cc1ccco1 | 96.8% |
| Cc1cccn2cc(CCNC(=O)c3ccc(Br)o3)nc12 | 94.3% |
| Cc1ccccc1-n1nc(-c2ccc(N)cc2)cc1N | 94.7% |
| COc1ccc(-c2noc(Cc3ccccc3OC)n2)cc1 | 83.7% |
| COc1cccc(C(c2sc3ncnn3c2O)N2CC(C)OC(C)C2)c1 (stereo not given) | 95.7% |
| C=CCn1c(O)c(C2=c3ccccc3=NC2=O)s/c1=N/c1nccs1 | 36% |
| O=C(O)C1CCCCC1C(=O)NCc1cn2ccccc2n1 (stereo not given) | 93.7% |
| Cn1c(C(=O)N2CCN(C(=O)c3ccco3)CC2)cc2c(=O)n(C)c3ccccc3c21 | 87% |
| CCOc1ccc2[nH]cc(S(=O)(=O)c3ccc(F)cc3)c(=O)c2c1 | 87.2% |
| Cc1ccc(C)c(C(=O)CSc2n[nH]c(C)n2)c1 | 102% |
| Cc1cccc(Cn2c(N3CCCCC3C)nc3c2c(=O)[nH]c(=O)n3C)c1 (stereo not given) | 78% |
| Cc1nnc(SCC(=O)N2CCOCC2)n1C | 101% |
| N#CC1=C(N)Oc2n[nH]c(-c3ccccc3)c2C1c1cccc(OC(=O)N2CCOCC2)c1 (stereo not given) | 104% |
| CCOc1cc(-c2nc(-c3ccncc3)no2)cc(OCC)c1OCC | 65% |
| CC(=O)Nc1nnc(C)s1 | 93.3% |
| CSC1=NCCN1C(=O)c1ccc(S(=O)(=O)N2CCOCC2)cc1 | 94.1% |
| CCCC(NS(=O)(=O)c1ccc(OC)cc1)C(=O)O (stereo not given) | 95.4% |
| CCOC(=O)Cn1c(=O)oc2cc(S(=O)(=O)Nc3ccc(F)cc3)ccc21 | 106% |
| CNC(=O)c1c(NC(=O)c2nc3ccccc3s2)sc2c1CCC2 | 61% |

assay: RAM pathway blockade in budding yeast – dse1pr::URA3 reporter, 5-FOA selection, pilot screen (AID 869;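 active means inhibition over a set limit, the all-compound mean plus 3 SD, in both replicate runs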;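 further: 0% = DMSO wells with no growth and 100% = 10 µM 1-NA-PP1 with full growth; RAM network block rescues cells from 5-FOA so hits raise OD615 growth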); conditions: S. cerevisiae dse1pr::URA3 5-FOA growth, OD615, 2 d; at 10 µM; hits give high values; strain carries analog-sensitive mutant Cbk1 kinase

| Structure (SMILES) | inhibition |
| --- | --- |
| CC1(C(=O)NCc2cccnc2)CCC(=O)N1Cc1cccs1 (stereo not given) | 0% |
| C=CCOC(=O)C1=C(C)NC(C)=C(C(=O)OCC=C)C1c1ccc(O)cc1 | 0.035% |
| C=CCNC(=O)c1ccc(C)cc1Cl | 1.02% |
| c1cncc(-c2noc(-c3ccco3)n2)c1 | 1.41% |
| O=C(O)C1C2C=CC(C2)C1C(=O)NCCc1cccc(Cl)c1 (stereo not given) | 0.045% |
| O=C1c2oc3ccc(F)cc3c(=O)c2C(c2cccc(O)c2)N1CCCN1CCOCC1 (stereo not given) | 0.63% |
| COc1cc(Nc2cc(C)nc3nc(C)nn23)cc(OC)c1OC | 0.525% |
| CNC(=O)c1ccsc1NC(=O)c1ccc(Cl)s1 | 1.08% |
| C=CCSC1=C(C#N)C(c2ccc(OCC)cc2)CC(=O)N1 (stereo not given) | 1.47% |
| O=C(NC1CCCCCC1)C1CCN(S(=O)(=O)c2cccc3cccnc23)CC1 | -0.605% |
| CC(C)NC(=O)CCCc1ccccc1 | 1.2% |
| Cc1nc2ccc(NC(=O)c3ccc(S(=O)(=O)N4CCOCC4)cc3)cc2s1 | 3.07% |
| Cc1cc(Nc2cc(C)on2)n2ncnc2n1 | 0.195% |
| O=C1C2CCCN2C(c2ccc(Br)cc2)N1c1ccc(F)cc1 (stereo not given) | 2.89% |
| Cc1cc(NC(=O)CSc2nnc(C)c(=O)[nH]2)no1 | 2.48% |
| CCOC(=O)C(C)Sc1nnc(Cc2cc(=O)[nH]c(=O)[nH]2)n1-c1ccc(OCC)cc1 (stereo not given) | 0.75% |
| CCOc1ccc(N(CC(=O)O)S(=O)(=O)c2ccc(OC)c(OC)c2)cc1 | 1.32% |
| O=C(CSc1nnnn1-c1cccc2c1CCCC2)N1CCOCC1 | 0.68% |
| CS(=O)(=O)N1CCN(c2nc(-c3ccc(F)cc3)cs2)CC1 | 2.98% |
| CN1CCN(c2ccccc2NC(=O)C(Cc2ccccc2)n2cccc2)CC1 (stereo not given) | 2.68% |

| Structure (SMILES) | inhibition |
| --- | --- |
| O=C(Nc1cccnc1)c1ccccc1F | 0.88% |
| COc1ccccc1NC(=O)CSc1nnc(-c2ccccn2)n1Cc1ccco1 | 1.23% |
| Cc1cccn2cc(CCNC(=O)c3ccc(Br)o3)nc12 | 1.12% |
| Cc1ccccc1-n1nc(-c2ccc(N)cc2)cc1N | 0.8% |
| COc1ccc(-c2noc(Cc3ccccc3OC)n2)cc1 | 1.83% |
| COc1cccc(C(c2sc3ncnn3c2O)N2CC(C)OC(C)C2)c1 (stereo not given) | 1.34% |
| C=CCn1c(O)c(C2=c3ccccc3=NC2=O)s/c1=N/c1nccs1 | 0.115% |
| O=C(O)C1CCCCC1C(=O)NCc1cn2ccccc2n1 (stereo not given) | 0.43% |
| Cn1c(C(=O)N2CCN(C(=O)c3ccco3)CC2)cc2c(=O)n(C)c3ccccc3c21 | 0.83% |
| CCOc1ccc2[nH]cc(S(=O)(=O)c3ccc(F)cc3)c(=O)c2c1 | 0.455% |
| Cc1ccc(C)c(C(=O)CSc2n[nH]c(C)n2)c1 | 1.77% |
| Cc1cccc(Cn2c(N3CCCCC3C)nc3c2c(=O)[nH]c(=O)n3C)c1 (stereo not given) | 0.805% |
| Cc1nnc(SCC(=O)N2CCOCC2)n1C | 2.25% |
| N#CC1=C(N)Oc2n[nH]c(-c3ccccc3)c2C1c1cccc(OC(=O)N2CCOCC2)c1 (stereo not given) | 2.34% |
| CCOc1cc(-c2nc(-c3ccncc3)no2)cc(OCC)c1OCC | 1.08% |
| CC(=O)Nc1nnc(C)s1 | 1.29% |
| CSC1=NCCN1C(=O)c1ccc(S(=O)(=O)N2CCOCC2)cc1 | 0.62% |
| CCCC(NS(=O)(=O)c1ccc(OC)cc1)C(=O)O (stereo not given) | 1.29% |
| CCOC(=O)Cn1c(=O)oc2cc(S(=O)(=O)Nc3ccc(F)cc3)ccc21 | 1.07% |
| CNC(=O)c1c(NC(=O)c2nc3ccccc3s2)sc2c1CCC2 | 0.625% |
